Source: PubChem BioAssay (NCATS)
Values joined by “and” are separate entries in the source; they are usually repeats but may differ in a detail not shown here. Equal entries are not always repeated. Inconclusive results are not listed. Active and inactive are the calls of the source. Unless noted, calls come from the whole dose curve; as a rule, active = well fitted curve in the direction sought with a large enough effect; inconclusive = small, poorly fitted or top-dose-only effect, or another doubt; inactive = no such curve, though single readings can be large; an effect the other way counts as inactive or inconclusive.

What was measured:
CP215 = assay: qHTS profiling for inhibitors of Plasmodium falciparum proliferation (AID 504749);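 note: 0% = DMSO vehicle and full inhibition = artemisinin control; nearly all actives have a fitted effect of over 60% in size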; details: P. falciparum in erythrocytes, SYBR Green DNA, 72 h; series mostly up to 28.7 µM
How it was run: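 Quantitative HTS: compounds pinned into medium, infected erythrocytes added (0.3% parasitemia, 2.5% hematocrit), 72 h culture at 37 C under 5% CO2. Saponin/Triton lysis with SYBR Green I, overnight RT, then fluorescence read.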

[1] = Cell Viability - Jurkat (AID 426;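 active = dose-dependent loss of cell ATP signal giving a full or clear fitted curve, ranked by lower potency value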;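 note: potency is the fitted concentration of half-maximal effect; cells exposed to compound for 40 hours at 37 °C before ATP read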); details: qHTS
How it was run: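 Cytotoxicity taken as drop in cellular ATP (CellTiter-Glo luminescence, 20 min room temperature) after 40 hr, 37C treatment of 5000 Jurkat Clone E6-1 cells per well; concentration-response fitted with Hill equation for AC50.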

[2] = Cell Viability - Hek293 (AID 427;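 active = compounds whose dose-response curve shows a full or clear partial loss of cell viability, called from curve shape rather than a numeric limit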;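 note: potency is the fitted concentration of half-maximal effect; cells exposed to compound for 40 hours at 37 °C before reading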); details: qHTS
How it was run: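 AC50 values derive from Hill-modelled concentration-response of ATP-based luminescence, normalized between DMSO-only and 100 uM tamoxifen controls. Cells were exposed in complete culture medium for 40 hr at 37 °C before detection.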

[3] = Cell Viability - HepG2 (AID 433; calls by dose curve;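 note: potency is the fitted concentration of half-maximal effect; potency for ATP loss meaning cytotoxicity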); details: qHTS
How it was run: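 Cytotoxicity is scored as loss of intracellular ATP in HepG2 cells exposed to compounds for 40 h. Concentration-response curves, normalized to DMSO and 100 uM tamoxifen, give AC50 values.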

[4] = Cell Viability - NIH 3T3 (AID 541); details: NIH 3T3 cell viability, qHTS; activity change, negative = cytotoxicity: at 92.2 µM (top of the series); note: nearly all actives have a fitted effect of over 25% in size; note: potency is the fitted concentration of half-maximal effect;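 for activity change, negative = cytotoxicity: plate controls were DMSO alone for no effect and tamoxifen positive control for full effect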
How it was run: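 Intracellular ATP (CellTiter-Glo luminescence, 20 min at room temperature) measured after 40 hr compound exposure at 37 °C of 1000 NIH 3T3 mouse fibroblasts/well in complete medium; AC50 derived by Hill-equation modelling of qHTS concentration-response curves.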

[5] = Cell Viability - HUV-EC-C (AID 542); note: nearly all actives have a fitted effect of over 35% in size; note: potency is the fitted concentration of half-maximal effect; for activity change, negative = cytotoxicity: % is set by controls: 0 for no effect and ±100 for the full control effect
How it was run: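 CellTiter-Glo luminescence measured ATP loss in HUV-EC-C cells (1000/well) after 40 hr compound exposure at 37 °C, in complete culture medium. Concentration-response data were Hill-fitted to give AC50.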

[6] = Cell Viability - SH-SY5Y (AID 544); details: SH-SY5Y neuroblastoma cell viability; viability change, negative = cytotoxic: at 92.2 µM (top of the series);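 note: 0% = DMSO alone and -100% = 100 µM tamoxifen; nearly all actives have a fitted effect of over 55% in size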
How it was run: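 Cytotoxicity measured via ATP-dependent luciferase luminescence (CellTiter-Glo) following 40 h, 37 °C exposure of 1500 SH-SY5Y cells per well. Concentration-response data were fitted with the standard Hill equation to give AC50.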

[7] = Cell Viability - Mesenchymal (AID 546); details: mesenchymal cells viability, qHTS; activity change, negative = cytotoxicity: at 91.7 µM (top of the series);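 note: cells exposed to compound for 40 hours before reading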; note: potency is the fitted concentration of half-maximal effect;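 for activity change, negative = cytotoxicity: 0% = DMSO only and -100% = 100 µM tamoxifen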
How it was run: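 In this qHTS cytotoxicity format, glomerulus-derived human mesenchymal kidney cells received compound for 40 hr, then luciferase-based ATP quantitation. Concentration-response data were fitted with the Hill equation.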

[8] = target: Bile acid receptor (Homo sapiens) (UniProt Q96RI1); assay: qHTS assay for small molecule antagonists of farnesoid X receptor signaling (AID 588526; calls by dose curve; note: % is set by controls: 0 for no effect and ±100 for the full control effect)
How it was run: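 Concentration-response titrations were fitted to the Hill equation for half-maximal inhibition and maximal response, with data normalised to 50 uM chenodeoxycholic acid and DMSO control wells. Cells: FXR-UAS-bla HEK293T, dialyzed FBS.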

[9] = target: Peroxisome proliferator-activated receptor gamma (Homo sapiens) (UniProt P37231); assay: qHTS assay for small molecule agonists of peroxisome proliferator-activated receptor gamma signaling (AID 588536; active = well fitted curve in the direction sought with a large enough effect in the signal ratio, with a control signal flat, not every such curve was filed as active; the % refers to the signal ratio;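 note: 0% = DMSO basal wells and 100% = rosiglitazone at 2 µM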)
How it was run: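 Using GeneBLAzer HEK293 cells, response was quantified by CCF4 fluorescence and normalized between basal DMSO (0%) and rosiglitazone 2 uM (100%); curves yielded half-maximal stimulation concentration and efficacy.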

[10] = qHTS assay for small molecule agonists of the antioxidant response element (ARE) signaling pathway (AID 651741; active = well fitted activation curve with a large enough effect in the signal ratio; the % refers to the signal ratio; note: potency is the fitted concentration of half-maximal effect; for activation: % of control where 0% means no effect)
How it was run: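 Reporter: beta-lactamase under ARE, stably in HepG2. Exposure: 16 h, 37 C, compounds delivered in DMSO by pin tool after 5 h cell preincubation. Readout: FRET substrate fluorescence after 2 h at RT.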

[11] = qHTS assay for small molecule activators of the p53 signaling pathway (AID 651743; active = well fitted activation curve with a large enough effect in the signal ratio, not every such curve was filed as active; the % refers to the signal ratio; note: % of control where 0% means no effect); details: HCT-116 p53RE-bla, beta-lactamase FRET ratio, 16 h; activation: active compounds read high
How it was run: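 Agonist-mode quantitative HTS in HCT-116 cells carrying a p53-response-element beta-lactamase reporter; 16 h compound treatment at 37 C, then FRET substrate loading for 2 h at room temperature and fluorescence read.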

[12] = qHTS assay for small molecule disruptors of the mitochondrial membrane potential - 1 hr assay (AID 651754; calls by dose curve; note: nearly all actives have a fitted effect of over 35% in size; note: potency is the fitted concentration of half-maximal effect)
How it was run: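 Mitochondrial potential in living HepG2 cells after 1 hr compound treatment at 37C was read with Mito-MPS dye added for a further 30 min. Red aggregate and green monomer fluorescence were measured; loss of potential leaves dye as cytoplasmic monomers.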

[13] = qHTS assay for small molecule disruptors of the mitochondrial membrane potential - 5 hr assay (AID 651755; calls by dose curve; note: nearly all actives have a fitted effect of over 40% in size; note: potency is the fitted concentration of half-maximal effect)
How it was run: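 Seed HepG2 overnight, add compound, incubate 5 hr at 37C and 5% CO2, stain 30 min with Mito-MPS, then measure monomer (490/535 nm) and aggregate (540/590 nm) fluorescence.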

[14] = qHTS assay for environmental chemicals that activate the Aryl hydrocarbon Receptor (AhR) signaling pathway (AID 651777); details: 1A2-DRE human hepatoma cells, luciferase, 24 h; activation: active compounds read high; note: % of control where 0% means no effect; nearly all actives have a fitted effect of over 15% in size
How it was run: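 Human hepatoma 1A2-DRE cells, stably carrying a dioxin response element and CYP1A2 promoter driving luciferase, were exposed to compounds for 24 hr at 37 C and 5% CO2. Luciferase signal was then read after 30 min One-Glo at room temperature.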

[15] = qHTS Assay for Identification of Small Molecule Agonists for Thrombopoietin (TPO) Signaling Pathway (AID 917); note: % is set by controls: 0 for no effect and ±100 for the full control effect
How it was run: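 Quantitative HTS for pathway activators: compounds were pin-transferred onto IL-3-starved Ba/F3 cells expressing human TPO receptor, TPO was added at its EC50 (26 pM final), and after 24 hrs at 37 C reporter luciferase was measured.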

[16] = target: Pyruvate kinase (Leishmania mexicana) (UniProt Q27686); assay: qHTS Validation Assay for Inhibitors of Leishmania Mexicana Pyruvate Kinase (AID 945);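 note: 0% = DMSO only neutral control wells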
How it was run: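 LmPYK E451W 0.2 nM; 0.5 mM PEP, 0.1 mM ADP, 7 mM MgCl2, 50 mM KCl, imidazole pH 7.2, 0.01% Tween 20, 0.05% BSA; 1 h RT; PKLight luminescence; DMSO-normalized.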

[17] = target: Pyruvate kinase PKM (Homo sapiens) (UniProt P14618); assay: qHTS Assay for Activators of Human Muscle Pyruvate Kinase (AID 954; active = well fitted curve in the direction sought with a large enough effect, not every such curve was filed as active;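 note: 0% = uninhibited enzyme and -100% = no enzyme or full thiadiazolimine inhibition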)
How it was run: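 Screening used highly purified human pyruvate kinase M2 under submaximal activity, with PEP at its Km and ADP below Km. After an hour at room temperature, ATP was read by luciferase luminescence.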

[18] = target: Alpha-galactosidase A (Homo sapiens) (UniProt P06280); assay: Counterscreen for Glucocerebrosidase Inhibitors: qHTS Assay for Human alpha-Galactosidase at pH 4.5 (AID 992); note: 0% is about no effect
How it was run: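 Each compound is preincubated briefly with 2 nM enzyme before substrate addition (80 uM); plates then sit 20 min at ambient temperature, are quenched with 1M NaOH/1M glycine, and read fluorometrically.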

[19] = target: alpha-glucosidase (Oryza sativa, rice) (UniProt Q653V4); assay: Counterscreen for Glucocerebrosidase Inhibitors: qHTS Assay for Rice alpha-Glucosidase at pH 5.0 (AID 997);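 note: 0% = full activity with enzyme and -100% = basal without enzyme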
How it was run: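 Endpoint fluorogenic assay at pH 5.0: compounds (0.7 nM to 77 uM) titrated against 4 nM rice enzyme and 400 uM 4-MU-alpha-glucoside for 20 min at room temperature; NaOH/glycine stop, read ex 365/em 440 nm, Hill-fitted AC50.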

Chain of Bile acid receptor (Homo sapiens) (Q96RI1 whole entry, looked up): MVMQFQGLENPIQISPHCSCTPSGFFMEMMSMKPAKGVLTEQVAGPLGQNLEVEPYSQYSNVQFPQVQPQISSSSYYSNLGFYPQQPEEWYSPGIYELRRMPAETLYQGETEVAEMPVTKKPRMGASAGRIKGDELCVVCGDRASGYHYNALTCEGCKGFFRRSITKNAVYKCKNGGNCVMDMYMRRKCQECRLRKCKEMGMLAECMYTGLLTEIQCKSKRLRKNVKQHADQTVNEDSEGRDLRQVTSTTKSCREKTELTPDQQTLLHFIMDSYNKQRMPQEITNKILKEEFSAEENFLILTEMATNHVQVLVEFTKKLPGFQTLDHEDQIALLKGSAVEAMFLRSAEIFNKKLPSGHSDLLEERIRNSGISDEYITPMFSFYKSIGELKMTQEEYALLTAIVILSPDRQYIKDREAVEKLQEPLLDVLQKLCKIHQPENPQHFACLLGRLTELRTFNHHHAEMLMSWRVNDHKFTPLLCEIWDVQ
Chain of Pyruvate kinase (Leishmania mexicana) (Q27686 2-499 E452W): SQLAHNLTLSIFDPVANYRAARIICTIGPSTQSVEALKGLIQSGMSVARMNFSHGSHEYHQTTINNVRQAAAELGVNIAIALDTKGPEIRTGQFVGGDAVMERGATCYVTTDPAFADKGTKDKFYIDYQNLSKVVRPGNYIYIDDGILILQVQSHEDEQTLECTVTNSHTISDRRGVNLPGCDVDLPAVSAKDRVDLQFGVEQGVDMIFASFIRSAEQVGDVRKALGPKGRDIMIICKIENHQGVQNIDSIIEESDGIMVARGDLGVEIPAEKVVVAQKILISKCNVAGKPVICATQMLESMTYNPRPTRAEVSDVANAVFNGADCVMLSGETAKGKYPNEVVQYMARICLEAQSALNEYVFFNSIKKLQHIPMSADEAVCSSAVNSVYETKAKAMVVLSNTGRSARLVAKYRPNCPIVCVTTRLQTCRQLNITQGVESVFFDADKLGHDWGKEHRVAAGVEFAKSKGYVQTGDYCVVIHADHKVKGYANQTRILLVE
Chain of Peroxisome proliferator-activated receptor gamma (Homo sapiens) (P37231 whole entry, looked up): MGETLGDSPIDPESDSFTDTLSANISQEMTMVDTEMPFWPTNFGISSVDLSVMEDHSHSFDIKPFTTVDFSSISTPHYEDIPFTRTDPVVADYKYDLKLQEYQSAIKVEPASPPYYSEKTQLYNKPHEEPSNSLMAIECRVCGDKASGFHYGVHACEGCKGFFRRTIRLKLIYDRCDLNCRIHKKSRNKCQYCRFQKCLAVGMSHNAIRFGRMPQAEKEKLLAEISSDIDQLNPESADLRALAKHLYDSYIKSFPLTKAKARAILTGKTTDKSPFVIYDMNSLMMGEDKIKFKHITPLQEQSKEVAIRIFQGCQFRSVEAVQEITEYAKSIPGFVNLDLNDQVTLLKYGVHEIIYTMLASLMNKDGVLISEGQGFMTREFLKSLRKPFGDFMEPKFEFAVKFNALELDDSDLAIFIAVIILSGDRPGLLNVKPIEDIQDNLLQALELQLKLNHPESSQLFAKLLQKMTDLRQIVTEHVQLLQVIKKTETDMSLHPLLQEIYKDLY
Chain of Pyruvate kinase PKM (Homo sapiens) (P14618 whole entry, looked up): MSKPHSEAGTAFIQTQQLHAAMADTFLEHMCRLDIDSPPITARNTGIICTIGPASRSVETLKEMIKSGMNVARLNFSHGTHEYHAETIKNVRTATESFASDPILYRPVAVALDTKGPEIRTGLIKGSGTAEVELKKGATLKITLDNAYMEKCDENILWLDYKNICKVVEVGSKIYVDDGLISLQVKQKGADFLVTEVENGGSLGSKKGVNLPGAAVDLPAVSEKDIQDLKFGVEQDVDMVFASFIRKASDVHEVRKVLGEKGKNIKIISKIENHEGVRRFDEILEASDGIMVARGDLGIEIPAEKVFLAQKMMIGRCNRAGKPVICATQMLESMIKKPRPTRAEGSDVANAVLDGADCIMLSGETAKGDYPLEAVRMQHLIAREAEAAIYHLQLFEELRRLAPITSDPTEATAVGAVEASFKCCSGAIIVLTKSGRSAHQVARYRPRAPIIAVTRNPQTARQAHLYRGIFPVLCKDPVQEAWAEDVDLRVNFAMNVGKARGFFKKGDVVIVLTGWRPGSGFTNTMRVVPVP
Chain of Alpha-galactosidase A (Homo sapiens) (P06280 whole entry, looked up): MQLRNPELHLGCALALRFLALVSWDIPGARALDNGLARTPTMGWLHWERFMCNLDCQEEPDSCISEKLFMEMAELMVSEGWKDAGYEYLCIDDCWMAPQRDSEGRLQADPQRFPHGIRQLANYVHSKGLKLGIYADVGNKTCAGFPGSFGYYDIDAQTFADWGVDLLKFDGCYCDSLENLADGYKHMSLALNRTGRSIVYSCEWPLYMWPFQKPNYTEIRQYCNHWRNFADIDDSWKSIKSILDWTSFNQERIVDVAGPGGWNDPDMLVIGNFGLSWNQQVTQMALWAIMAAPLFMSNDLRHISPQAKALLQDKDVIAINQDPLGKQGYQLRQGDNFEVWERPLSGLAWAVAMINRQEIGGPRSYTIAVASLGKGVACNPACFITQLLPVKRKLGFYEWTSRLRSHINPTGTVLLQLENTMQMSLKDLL

CN1[C@@H]2CC(OC(=O)[C@@H](CO)c3ccccc3)C[C@@H]1[C@H]1O[C@H]12 (some centres undefined)
inactive: Potency (CP215)

N=C1C=CC(=C(c2ccc(N)cc2)c2ccc(N)cc2)C=C1
inactive: Potency [8] | outcome [9] | activation [11] 11.1% | activation [14] 3.01%
active: Potency [1] 15.1 µM | Potency [2] 19.6 µM | Potency [3] 18.6 µM | Potency [4] 3.16 µM | Potency [5] 20 µM | viability change, negative = cytotoxic [6] -99.9% | Potency [7] 7.94 µM | Potency [10] 42.2 µM | Potency [12] 1.33 µM | Potency [13] 0.531 µM

CC(CCC(=O)O)(c1ccc(O)cc1)c1ccc(O)cc1
inactive: Potency [1] > 92 µM | Potency [2] > 92 µM | Potency [3] > 92 µM | activity change, negative = cytotoxicity [4] -7.14% | Potency [5] | Potency [6] | Potency [7] | Potency [8] | outcome [9] | Potency [10] | activation [11] -5.03% and -5.24% | Potency [12] | Potency [13] | activation [14] 2.27% and -1.21%

CC[C@H]1C(=O)OC[C@H]1Cc1cncn1C
inactive: outcome [15] | outcome [16] | outcome [17] | outcome [18] | Potency [19]

CN1[C@@H]2CC[C@H]1CC(OC(=O)[C@@H](CO)c1ccccc1)C2 (some centres undefined)
inactive: outcome [15] | outcome [16] | outcome [17] | outcome [18] | Potency [19]

Oc1ccc([C@@H]2CNCCc3c2cc(O)c(O)c3Cl)cc1
inactive: outcome [16] | outcome [17] | outcome [18] | Potency [19]

OC[C@H](S)CS
inactive: Potency (CP215)

N[C@H](COP(=O)(O)O)C(=O)O
inactive: Potency (CP215)

Cc1nnc(SCC2=C(C(=O)O)N3C(=O)[C@@H](NC(=O)Cn4cnnn4)[C@@H]3SC2)s1
inactive: outcome [15] | outcome [17] | outcome [18] | Potency [19]
